# TIM10 inh: growth inhibitors of TIM10 yeast strain | S. cerevisiae TIM10 strain growth, BacTiter-Glo luminescence, 24 h | 330,000 tested, 1.4% active | inhibition, % at 10 µM;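 active = inhibition of 40% or more at the single tested concentration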;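 note: wild-type TIM10 isogenic control strain grown at permissive 25 °C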
# NLRP3 yeast inh: inhibitors of NALP3 inflammasome in yeast. Yeast reconstituted NLRP3/ASC/caspase-1, beta-gal luminescence, 24 h. inhibition, % at 10 µM. 330,000 tested, 0.39% active;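 active = inhibition of 50% or more; inactive = inhibition below 50%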;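 note: plate controls were induced DMSO wells for no effect and uninduced yeast grown without galactose for full effect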
# PfHsp90 set2: growth inhibition of yeast expressing Plasmodium Hsp90. S. cerevisiae expressing PfHsp90, BacTiter-Glo ATP, 48 h; yeast lacking PDR1 and PDR3 efflux regulators. inhibition, % at 9.4 µM. 310,000 tested, 0.32% active. AID 504621;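 active = every replicate shows inhibition above about 80%, whatever the replicate mean, limit read from the data; inconclusive = mean inhibition reaches the set limit but some replicate falls short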;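 note: 0% = DMSO neutral controls and 100% = 20 µM radicicol positive controls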
# tim23-1 inh: inhibits growth of tim23-1 mutant yeast | 330,000 tested, 1.3% active | inhibition, % at 20 µM | S. cerevisiae tim23-1 growth, BacTiter-Glo luminescence, 24 h;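 active = growth inhibition of the mutant yeast at or above 50%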;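 note: temperature-sensitive mutant grown at 25 °C; plate controls were DMSO-treated mutant yeast for no effect and medium wells lacking yeast for full effect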
# tim10-1 inh: inhibits growth of tim10-1 mutant yeast | S. cerevisiae tim10-1 ts strain growth, BacTiter-Glo, 24 h | inhibition, % at 20 µM | 330,000 tested, 2.2% active | AID 463190;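 active = inhibition of at least 40%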;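 note: mutant grown at 25 °C; 0% = DMSO wells with yeast and 100% = wells holding no yeast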
# tim10-1 confirm: confirmation of tim10-1 mutant yeast growth inhibitors; shares compounds with tim10-1 inh; S. cerevisiae tim10-1 ts strain growth, BacTiter-Glo, 24 h; inhibition, % at 20 µM; 7,400 tested, 56% active; AID 463213;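 active = inhibition of yeast growth at or above a set limit in either of two repeat tests at 20 µM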;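 note: tim10-1 mutant grown at permissive 25 °C to find synthetic lethal compounds; 0% = DMSO yeast wells and 100% = medium wells without yeast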
# tim10 confirm: TIM10 yeast growth inhibition, confirmed | shares compounds with TIM10 inh | S. cerevisiae tim10 strain growth, BacTiter-Glo luminescence, 24 h | inhibition, % at 10 µM | 4,600 tested, 63% active | AID 463215;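 active = inhibition of yeast growth at or above a set limit in either of two replicates at 10 µM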;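 note: this counterscreen used the strain with wild-type TIM10; 0% = yeast with DMSO and 100% = medium wells lacking yeast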
# tim23-1 confirm: confirmation of tim23-1 mutant yeast growth inhibitors. S. cerevisiae tim23-1 growth, BacTiter-Glo luminescence, 24 h. inhibition, % at 20 µM. 4,400 tested, 83% active. shares compounds with tim23-1 inh;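 active = inhibition above about 39% in either of two replicate wells at 20 µM, limit read from the data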;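 note: temperature-sensitive tim23-1 mutant grown at 25 °C; 0% = DMSO wells with yeast and 100% = medium wells without yeast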
# Starred values were filed as active, the others as inactive; ? = inconclusive; . = no result given. Most compounds without a hit are left out; they make up all but 3.7% or so of the library.
SMILES,TIM10 inh,NLRP3 yeast inh,PfHsp90 set2,tim23-1 inh,tim10-1 inh,tim10-1 confirm,tim10 confirm,tim23-1 confirm
COc1ccc(S(=O)(=O)N2CCN(C(=O)c3cc4c(s3)CCCC4)CC2)cc1,22,9,-23,50*,54*,39*,.,57*
O=Cc1coc2ccc3ccccc3c2c1=O,28,8,3,76*,50*,28,.,74*
Cc1ccccc1OCCCN1C(=O)C(=O)c2cccc(C)c21,26,16,0,74*,54*,39*,.,27
Cc1nc2c(-c3ccc(F)cc3)cnn2c(N)c1-c1ccccc1,45*,4,8,74*,46*,35*,52*,42*
O=C(COC(=O)CCN1C(=O)/C(=C\C=C\c2ccccc2)SC1=S)Nc1ccc(Br)cc1,43*,10,0,54*,49*,40*,51*,74*
CCCC[n+]1c2ccccc2cc2ccccc21,74*,42,-14,65*,71*,70*,69*,64*
c1ccc(-c2nc(NC3CCCC3)c3ccccc3n2)cc1,41*,28,15,53*,46*,36*,17,68*
COC(=O)Cc1c(C)[nH]n(-c2cc(Cl)cc(Cl)c2)c1=O,30,2,-2,70*,45*,37*,.,63*
C=C1CCc2c([nH]c3ccc(OCC(C)C)cc23)C1=O,38,7,-8,59*,47*,23,.,57*
CCOc1cc(-c2cc(-c3ccccc3)nc(N)c2C#N)ccc1O,32,32,2,30,23,.,.,.
CCN1C(=O)/C(=C\N(C(C)=O)c2ccccc2)OC1=S,61*,43,-8,70*,49*,57*,58*,57*
COc1cc(OC)cc(C(=O)NC(C(=O)NNC(=O)c2cc(Cl)ccc2OC)C(C)C)c1 (stereo not drawn),6,19,-19,4,-3,.,.,.
Cc1ccc(C)c(NC(=S)NNc2ccc(F)cc2F)c1,13,25,-7,58*,47*,42*,.,57*
O=C(c1cccc(F)c1)N1CCN(c2cccc(C(F)(F)F)c2)CC1,20,-51,16,29,32,.,.,.
CC(=O)Oc1ccc(/C=C2\N=C(C3CCCCC3)OC2=O)cc1,56*,8,-21,44,46*,46*,41*,.
Cc1cn([C@H]2C[C@H](O)[C@@H](CCC(=O)NC(c3ccccc3)c3ccccc3)O2)c(=O)[nH]c1=O,.,.,14,.,.,.,.,.
CCN=C1S/C(=C\c2ccc(Sc3ccc(Cl)cc3)o2)C(=O)N1CC,4,7,-36,-2,21,.,.,.
C/C(=N\NC(=O)CNc1cccc(C(F)(F)F)c1)c1ccc(Br)cc1,12,11,10,12,27,.,.,.
COc1ccc(CC(=O)O/N=C(\N)Cc2ccc(OC)c(OC)c2)cc1,6,0,23,7,11,.,.,.
O=c1c(-c2ccc(Cl)cc2)cnc2n1CCS2,-4,17,10,-3,8,.,.,.
COc1cc2cc(-c3ccc(O)cc3O)nc(C)c2cc1OC,46*,20,6,51*,40*,32*,43*,55*
O=C(OCCc1cc2ccccc2c(=O)o1)c1ccc2c(c1)OCO2,-11,23,-26,35,11,.,.,.
N/C(=N\OC(=O)CCc1ccccc1)c1cccc(Br)c1,63*,10,14,81*,70*,64*,60*,76*
Cc1cc(C(=O)OCC(=O)NCc2ccc(Cl)cc2Cl)c(C)o1,-1,-1,-26,9,15,.,.,.
Cc1ccc(/C(N)=N/OC(=O)c2cccc(F)c2)cc1,76*,9,27,70*,64*,48*,79*,40*
SMILES,TIM10 inh,NLRP3 yeast inh,PfHsp90 set2,tim23-1 inh,tim10-1 inh,tim10-1 confirm,tim10 confirm,tim23-1 confirm
CCC(/C=C1\Sc2ccc(OC)cc2N1CCO)=C\c1sc2ccc(OC)cc2[n+]1CCO,49*,5,49,64*,62*,49*,-24,53*
Cc1ccc2oc(C(=O)N3CCC(C(N)=O)(N4CCCCC4)CC3)c(C)c2c1,14,13,-8,28,28,.,.,.
Cc1cccc(C(=O)N/N=C/c2cc(Br)c(Br)o2)c1,45*,12,14,60*,41*,17,26,76*
O=C1c2cccc(O)c2C(=O)c2c(O)cc(CO)cc21,39,24,.,71*,54*,39*,.,84*
COc1ccccc1/C=C(\C#N)C(=O)c1cccn1C,22,5,13,59*,43*,30,.,50*
O=C(/C=C/c1ccc(Cl)c(Cl)c1)n1cccn1,50*,-3,-15,59*,61*,41*,-13,44*
CCCn1cc(S(=O)(=O)c2ccc(Cl)cc2)c(=O)c2cc(OC)ccc21,-5,6,-1,1,6,.,.,.
CCn1c(SCC(=O)Nc2sccc2C(N)=O)nnc1C1CC1,-1,5,-5,5,-7,.,.,.
COc1ccccc1CNC(=O)c1c(N)n(CCCN2CCOCC2)c2nc3ccccc3nc12,.,.,15,.,.,.,.,.
N/C(=N\OC(=O)c1ccc(Cl)cc1Cl)c1ccccc1,87*,18,-4,82*,62*,55*,84*,78*
COCC(=O)Nc1c(C(=O)Nc2ccc3c(c2)OCO3)oc2ccccc12,0,6,0,6,-12,.,.,.
Cc1cc(-c2ccc(N=Nc3c(S(=O)(=O)O)cc4cc(S(=O)(=O)O)cc(N)c4c3O)c(C)c2)ccc1N=Nc1c(S(=O)(=O)O)cc2cc(S(=O)(=O)O)cc(N)c2c1O,55*,34,.,72*,65*,66*,47*,77*
COc1ccc(/C=C2\CCC(C3CCCC3)C2=O)cc1 (stereo not drawn),1,38,20,8,10,.,.,.
COc1ccc(S(=O)(=O)CC(=O)c2cc3cccc(C)c3oc2=O)cc1,-4,-8,8,65*,53*,-18,.,57*
CCOC(=O)C1=C(C)N=c2s/c(=C/c3ccc(OCC(=O)O)c(OC)c3)c(=O)n2C1c1ccc(Cl)cc1 (stereo not drawn),31,30,-21,50*,56*,46*,.,53*
O=C(Oc1ccc2c3c(c(=O)oc2c1)CCCC3)c1cccs1,21,24,-9,13,-2,.,.,.
CSCCC(=O)N1CCC(n2nccc2NC(=O)CCCc2ccccc2)CC1,0,16,-16,10,-14,.,.,.
COc1cc(/C=C(\C#N)C(=O)NCC2CCCO2)ccc1OC(C)C (stereo not drawn),11,4,-25,33,31,.,.,.

# Screens deposited in PubChem by several laboratories.
